Bioassay records deposited in PubChem BioAssay by several laboratories.
Rv3671c inh – Rv3671c (M. tuberculosis) protease inhibition; inhibition, % at 5.96 µM; AID 2606; hit rate 0.048% among 320,000; P9WHR9; in the data active = inhibition above about 38%;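 note: extracellular domain of Rv3671c used as enzyme; 0% = enzyme with DMSO and 100% = no enzyme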
UGM FP inh – inhibitors of M. tuberculosis UDP-galactopyranose mutase; inhibition, % at 10 µM; purified UGM, fluorescence polarization probe displacement; AID 504406; hit rate 0.06% among 320,000; P9WIQ1; in the data active = inhibition above about 10%, passing the limit was not always enough
Mtb FBA inh – inhibits M. tuberculosis FBA enzyme | P9WQA3 | purified M. tuberculosis FBA, fluorescence read-out | inhibition, % at 1 µM | hit rate 2.3% among 360,000;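 note: 0% = vehicle and 100% = reference inhibitor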
Target sequence (P9WQA3 whole entry, looked up): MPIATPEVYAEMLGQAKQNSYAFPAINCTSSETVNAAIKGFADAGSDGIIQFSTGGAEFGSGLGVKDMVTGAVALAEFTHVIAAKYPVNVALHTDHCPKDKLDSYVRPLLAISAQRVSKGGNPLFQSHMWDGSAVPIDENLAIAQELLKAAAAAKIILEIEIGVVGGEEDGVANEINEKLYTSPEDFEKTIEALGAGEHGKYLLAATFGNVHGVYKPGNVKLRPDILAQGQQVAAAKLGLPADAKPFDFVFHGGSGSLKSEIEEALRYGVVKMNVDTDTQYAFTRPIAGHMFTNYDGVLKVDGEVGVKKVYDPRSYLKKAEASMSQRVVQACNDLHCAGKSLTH
GDH-TPI counter-1 – GDH-TPI coupled enzyme inhibition counter-screen; GDH-TPI coupled enzyme counterscreen, NADH absorbance; inhibition, % at 4.8 µM; hit rate 1.2% among 360,000; in the data active = inhibition above about 30%;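 note: 0% = DMSO wells and 100% = wells lacking the enzyme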
Mtb FBA confirm – confirmation of M. tuberculosis fructose-bisphosphate aldolase inhibitors. shares compounds with Mtb FBA inh. purified M. tuberculosis FBA, fluorescence read-out. inhibition, % at 1 µM. hit rate 78% among 5,600;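 note: 0% = vehicle wells and 100% = reference inhibitor wells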
GDH-TPI counter-2 – counter-screen for M. tuberculosis FBA inhibitors: GDH-TPI coupled enzyme inhibition | shares compounds with Mtb FBA inh | inhibition, % at 1 µM | AID 652141 | hit rate 81% among 5,600 | GDH-TPI coupled enzyme counterscreen, fluorescence; in the data active = inhibition above about 10%
* hit, by the source's call; · = no result shown; + = active, no number. Rows were chosen to be rich in hits. Some 3.5% of all compounds tested hit in one or more screens of this group. Cut-off read from the data, not from the text of the source, unless noted: active = inhibition above about 27%; inactive = the rest.

SMILES	Rv3671c inh	UGM FP inh	Mtb FBA inh	GDH-TPI counter-1	Mtb FBA confirm	GDH-TPI counter-2
O=C(NCC1CCCCC1)c1csc([C@@H]2C[C@H](O)[C@@H](CO)O2)n1	·	·	-3	4	·	·
Cc1ccc(OCC(=O)Nc2ccc(O)c(C(=O)O)c2)cc1C	5	2	72*	-7	+	+
Cc1ccc(C)c2nc(N3CCCC3)c(C#N)cc12	-7	-1	33*	7	173*	146*
CCN(CC)CCn1c(-c2ccccc2)nc(=S)c2c1CC(C)(C)OC2	-11	0	-2	26	·	·
CC(C)(C)c1cc(=O)n2c(C#N)c(C#N)nc2[nH]1	-6	0	80*	12	47*	40*
O=C(Cn1ccccc1=O)Nc1ccc(Cl)c(S(=O)(=O)N2CCCCC2)c1	-3	-2	4	5	·	·
CCOC(=O)c1[nH]c2cc3c(cc2c1NC(=O)CN1CCCC1)OCO3	8	1	73*	16	76*	49*
COc1ccc(-c2[nH]ncc2/C=N/NC(=O)c2ccncc2)c(OC)c1	1	-1	-2	14	·	·
CCOC(=O)c1cc(-c2ccc(OC)cc2)nc2c1c(C)nn2CCC#N	-1	-2	31*	31*	76*	60*
O=C(COC(=O)c1ccccc1C(=O)c1ccccc1)NCCc1ccccc1	-13	1	2	10	·	·
CNC(=O)c1cc2cc(OC)ccc2oc1=N	0	1	54*	6	28*	16*
CC(=O)N=c1c(C#N)cc2c(=O)n3ccccc3nc2n1Cc1ccccc1	-1	-2	28*	-7	122*	108*
CCOC(=O)C1CCN(C(=O)c2cc3c(=O)n4cccc(C)c4nc3s2)CC1	-10	0	100*	12	+	166*
COc1ccc(Cn2nnnc2C(c2cc3cc(C)ccc3[nH]c2=O)N2CCN(C)CC2)cc1 (configuration not stated)	3	0	8	4	·	·
Cc1cc(NS(=O)(=O)c2ccc(NC(=O)c3cnc4scc(C)n4c3=O)cc2)nc(C)n1	1	0	2	15	·	·
COc1cc(/C=C2\SC(=S)N(CC(=O)O)C2=O)ccc1OC(=O)c1ccco1	-18	-6	-6	11	·	·
COc1c(Cl)cccc1-c1cn2ccc(C)cc2n1	5	-3	38*	1	36*	39*
Cc1oncc1-c1cn2ccccc2n1	6	-2	22	7	·	·
COc1ccc(CNC(=O)c2cc(=O)c3cc(C)cc(C)c3o2)cc1	4	0	0	5	·	·
CC(C)Cc1nnc(NC(=O)CCC(=O)N2CCCCC2)s1	9	-4	-1	-9	·	·
CCN1CCN(c2oc(-c3ccc([N+](=O)[O-])cc3)nc2C#N)CC1	7	-1	-1	1	·	·
COc1ccc2nc(N/C(N)=N/S(C)(=O)=O)nc(C)c2c1	-1	0	53*	-1	+	+
NC(=O)c1nsc(C(=O)N(c2ccccc2F)C(C(=O)NCc2ccc(F)cc2)c2ccc(O)cc2)c1N (configuration not stated)	-41	3	35*	2	145*	107*
CCCc1cc(=O)oc2cc(C)cc(OC(C)C(=O)NCCCn3ccnc3)c12 (configuration not stated)	-4	-2	75*	10	175*	164*
CC(=O)Nc1ccc(S(=O)(=O)C(C#N)c2nc3ccccc3nc2NCCN2CCOCC2)cc1 (configuration not stated)	-3	5	56*	13	73*	62*
SMILES	Rv3671c inh	UGM FP inh	Mtb FBA inh	GDH-TPI counter-1	Mtb FBA confirm	GDH-TPI counter-2
CN(C)C1(CNCC(O)c2ccccc2)CCCCC1 (configuration not stated)	9	1	30*	10	121*	106*
CCCc1cc(=O)oc2cc(OCC(=O)N3CC[C@@]4(O)CCCC[C@H]4C3)ccc12	·	·	24	12	·	·
Cc1nc(C(=O)Nc2ccccc2Cl)cc2c1[nH]c1ccccc12	-54	1	-12	8	·	·
COc1ccc(CN2C(=NC(=O)C3CC3)SC3CS(=O)(=O)CC32)cc1OC (configuration not stated)	-5	-4	6	4	·	·
COc1cccc(NC(=O)CN(C)C(=O)c2cc(-c3ccc(C)o3)nc3ccccc23)c1	-9	-1	56*	6	37*	39*
CCCn1nc2cc(C(=O)NCc3ccccc3OC)ccc2c1OCC	-5	0	42*	16	-2	-4
O=C(O)COc1ccc2c(-c3ccccc3)cc(=O)oc2c1	-1	0	1	24	·	·
O=C1c2cccc3cccc(c23)C(=O)N1Cc1ccccn1	·	·	32*	17	61*	37*
O=c1c2c(nc3cc(-c4cccc(F)c4)[nH]n13)CCC2	4	-1	37*	3	-4	-3
CCOC(=O)Cc1c(C)nc2c(-c3ccccc3)c[nH]n2c1=O	2	-4	85*	19	176*	172*
Nc1cc2nc[nH]c2cc1N	·	·	32*	11	55*	51*
O=c1cc(Nc2ccc3c(c2)OCCO3)[nH]c(=O)n1C1CCCCC1	-2	3	0	10	·	·
COc1ccc(-c2cc(-c3ccccc3)nc(SC(C)C(=O)O)c2C#N)cc1 (configuration not stated)	-6	-2	2	12	·	·
CCOC(=O)COc1nc(-c2ccco2)cc(-c2ccco2)c1C#N	2	2	80*	15	16	14*
CCCCNC(=O)Nc1nnc(-c2ccc(OCC)cc2)o1	-7	1	29*	-8	70*	41*
Cc1nn2c3ccccc3n(CCN3CCCCC3)c2nc1=O	5	0	32*	7	154*	102*
CCC(=O)Nc1c(C#N)c2nc3ccccc3nc2n1-c1ccc(C)cc1	·	·	38*	11	80*	84*
O=C(N/N=C/C(Cl)=C/c1ccccc1)c1ccccc1F	2	1	-3	29	·	·
COc1ccc(-c2nc3ccccc3nc2-c2ccc(OC)c(OC)c2)cc1OC	-5	0	-4	-8	·	·
CCCN1C(=O)c2ccccc2NC1c1ccc(OC)cc1O (configuration not stated)	0	0	58*	6	2	-8
COc1ccc2oc(=O)c(C(=O)N3CCN(C(=O)c4ccco4)CC3)cc2c1	2	-3	34*	1	115*	76*
CC(C)c1ccc(/C=C2\SC(=O)N(CC(=O)NC3C=CS(=O)(=O)C3)C2=O)cc1 (configuration not stated)	-9	0	-2	21	·	·
CC(C)(C)C(=O)Nc1ccc2oc(-c3cc(F)c(F)cc3Cl)nc2c1	14	1	53*	19	70*	47*
